The values that follow come from PubChem BioAssay (EPA / NIEHS).

SMILES strings stand for the structures. Activity calls are given as the source filed them. Rule for the calls: active = hit-call score of the fitted dose curve at least 0.9, where 1 is the maximum; inactive = score below 0.9.

Read-out in assay [1]: Transforming growth factor beta 1 (TGFb1), TGFB1 (gene 7040)
The assay can be described thus: BSK_KF3CT_TGFb1: BioMAP Diversity Plus: KF3CT Assay for Transforming growth factor beta 1 (TGFb1) Biomarker Activity (AID 2283072). The note with it: primary human keratinocytes with fibroblasts; actives raise or lower the signal. An outline of the steps:
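ELISA quantifies TGF-b1 at 24 h post-dose in a primary human skin co-culture of keratinocytes and fibroblasts, with gain or loss judged against DMSO. Parallel SRB total-protein staining flags overt cytotoxicity.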

Read-out in assay [2]: Matrix Metallopeptidase 9 (MMP9), MMP9 (gene 4318)
As to the kind of experiment: BSK_KF3CT_MMP9: BioMAP Diversity Plus: KF3CT Assay for Matrix Metallopeptidase 9 (MMP9) Biomarker Activity (AID 2283074). Conditions: primary human keratinocytes with fibroblasts; actives raise or lower the signal. Summed up:
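ELISA read-out of MMP-9 at 24 h post-dosing in a co-culture of human skin keratinocytes and foreskin fibroblasts. Gain or loss of signal was fitted in both directions against DMSO.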

Read-out in assay [3]: urokinase plasminogen activator (uPA), PLAU (gene 5328)
As to the kind of experiment: BSK_KF3CT_uPA: BioMAP Diversity Plus: KF3CT Assay for urokinase plasminogen activator (uPA) Biomarker Activity (AID 2283075). The note with it: primary human keratinocytes with fibroblasts; actives raise or lower the signal. An outline of the steps: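 Skin co-culture (keratinocytes + foreskin fibroblasts), human primary; 24 h post-dose; uPA by ELISA; gain/loss fit vs DMSO baseline.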

Read-out in assay [4]: CD40, CD40 (gene 958)
As to the kind of experiment: BSK_LPS_CD40: BioMAP Diversity Plus: LPS Assay for CD40 Biomarker Activity (AID 2283076). The note with it: primary human HUVEC with PBMC; actives raise or lower the signal. Summed up:
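Primary human umbilical vein endothelial cells co-cultured with peripheral blood mononuclear cells, LPS-stimulated, were dosed with chemical and read 24 h later. CD40 levels were measured by ELISA and fitted bidirectionally against DMSO as negative control and baseline.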

Read-out in assay [5]: E-selectin (Homo sapiens) (UniProt P16581)
The assay can be described thus: BSK_LPS_Eselectin: BioMAP Diversity Plus: LPS Assay for Eselectin Biomarker Activity (AID 2283077). Conditions: primary human HUVEC with PBMC; actives raise or lower the signal. Summed up:
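Human umbilical vein endothelial cells co-cultured with peripheral blood mononuclear cells under LPS stimulation; E-selectin measured by ELISA 24 h after chemical dosing. Activity fitted bidirectionally against DMSO as negative control and baseline.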

Read-out in assay [6]: Interleukin-8 (IL8), CXCL8 (gene 3576)
As to the kind of experiment: BSK_LPS_IL8: BioMAP Diversity Plus: LPS Assay for Interleukin-8 (IL8) Biomarker Activity (AID 2283078). Conditions: primary human HUVEC with PBMC; actives raise or lower the signal. An outline of the steps: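 Human umbilical vein endothelial cells co-cultured with PBMC were stimulated with LPS; IL-8 levels were measured by ELISA 24 h after chemical dosing. Activity was fitted bidirectionally against DMSO as negative control and baseline.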

The nature of assay [7]: BSK_LPS_SRB: Viability Assessment in the BioMAP Diversity Plus: LPS Assay (AID 2283079).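 Note: total protein by sulforhodamine B absorbance as a cytotoxicity measure; measured one day after compound addition.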 The note with it: primary human HUVEC with PBMC. An outline of the steps:
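Human umbilical vein endothelial cells co-cultured with PBMC (LPS system) were dosed for 24 h. Total protein was stained with 0.1% sulforhodamine B after 10% TCA fixation, read at 560 nm, and fitted bidirectionally against DMSO baseline.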

Read-out in assay [8]: Interleukin-1 alpha (IL1a), IL1A (gene 3552)
The assay can be described thus: BSK_LPS_IL1a: BioMAP Diversity Plus: LPS Assay for Interleukin-1 alpha (IL1a) Biomarker Activity (AID 2283080). The note with it: primary human HUVEC with PBMC; actives raise or lower the signal. An outline of the steps:
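Human umbilical vein endothelial cells co-cultured with peripheral blood mononuclear cells were LPS-stimulated and exposed to test chemicals for 24 h. IL-1 alpha was quantified by ELISA, with bidirectional curve fitting against DMSO as the negative control and baseline.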

Read-out in assay [9]: Monocyte Chemoattractant Protein-1 (MCP1), CCL2 (gene 6347)
The assay can be described thus: BSK_LPS_MCP1: BioMAP Diversity Plus: LPS Assay for Monocyte Chemoattractant Protein-1 (MCP1) Biomarker Activity (AID 2283081). The note with it: primary human HUVEC with PBMC; actives raise or lower the signal. Summed up:
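HUVEC plus PBMC co-culture (human primary cells, LPS system) exposed to test chemical for 24 h; MCP-1 measured by ELISA. Bidirectional curve fitting against DMSO baseline; parallel SRB total-protein staining flags overt cytotoxicity.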

A short description of assay [10]: BSK_LPS_PGE2: BioMAP Diversity Plus: LPS Assay for Prostaglandin E2 (PGE2) Biomarker Activity (AID 2283082). Conditions: primary human HUVEC with PBMC; actives raise or lower the signal. Summed up:
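PGE2 release measured by ELISA in an LPS-activated co-culture of human umbilical vein endothelial cells and peripheral blood mononuclear cells, read at 24 h post-dosing. DMSO served as baseline for bidirectional curve fitting.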

Read-out in assay [11]: Macrophage colony-stimulating factor (MCSF), CSF1 (gene 1435)
The assay can be described thus: BSK_LPS_MCSF: BioMAP Diversity Plus: LPS Assay for Macrophage colony-stimulating factor (MCSF) Biomarker Activity (AID 2283083). The note with it: primary human HUVEC with PBMC; actives raise or lower the signal. Summed up: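 Human umbilical vein endothelial cells co-cultured with peripheral blood mononuclear cells were exposed to compound for 24 h. M-CSF levels were measured by ELISA, and bidirectional curve fitting used DMSO as the negative control and baseline.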

Read-out in assay [12]: Tissue Factor, F3 (gene 2152)
As to the kind of experiment: BSK_LPS_TissueFactor: BioMAP Diversity Plus: LPS Assay for Tissue Factor Biomarker Activity (AID 2283084). The note with it: primary human HUVEC with PBMC; actives raise or lower the signal. An outline of the steps: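 Human umbilical vein endothelial cells co-cultured with peripheral blood mononuclear cells were dosed and stimulated with LPS. Cell-surface CD142 was quantified by ELISA at 24 h. Activity was fitted bidirectionally against DMSO baseline.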

Read-out in assay [13]: Tumor necrosis factor (Homo sapiens) (UniProt P01375)
As to the kind of experiment: BSK_LPS_TNFa: BioMAP Diversity Plus: LPS Assay for Tumour Necrosis Factor alpha (TNFa) Biomarker Activity (AID 2283085). Conditions: primary human HUVEC with PBMC; actives raise or lower the signal. Summed up: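 TNFa was quantified by ELISA in LPS-activated co-cultures of human endothelial cells and PBMC, 24 h post-dosing. Both increases and decreases versus DMSO were fitted.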

Read-out in assay [14]: Vascular cell adhesion molecule 1 (VCAM1), VCAM1 (gene 7412)
As to the kind of experiment: BSK_LPS_VCAM1: BioMAP Diversity Plus: LPS Assay for Vascular cell adhesion molecule 1 (VCAM1) Biomarker Activity (AID 2283086). The note with it: primary human HUVEC with PBMC; actives raise or lower the signal. Summed up:
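VCAM-1 quantified by ELISA in an LPS-activated co-culture of human endothelial cells and peripheral blood mononuclear cells, read 24 h post-treatment. Fitted in both directions versus DMSO; parallel SRB staining flags overt cytotoxicity.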

Read-out in assay [15]: CD38, CD38 (gene 952)
The assay can be described thus: BSK_SAg_CD38: BioMAP Diversity Plus: SAg Assay for CD38 Biomarker Activity (AID 2283087). Conditions: primary human HUVEC with PBMC; actives raise or lower the signal. Summed up:
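CD38 quantified by ELISA (fluorescence) in a superantigen-activated endothelial cell–PBMC co-culture at 24 h post-dose. Activity fitted in both directions relative to DMSO; parallel SRB and Alamar Blue cytotoxicity read-outs.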

Read-out in assay [16]: CD40, CD40 (gene 958)
As to the kind of experiment: BSK_SAg_CD40: BioMAP Diversity Plus: SAg Assay for CD40 Biomarker Activity (AID 2283088). Conditions: primary human HUVEC with PBMC; actives raise or lower the signal. An outline of the steps: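 Human umbilical vein endothelial cells co-cultured with PBMC; CD40 levels measured by ELISA with fluorescence read-out 24 h after chemical dosing. Gain or loss of signal fitted bidirectionally against DMSO baseline.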

Read-out in assay [17]: Monocyte Chemoattractant Protein-1 (MCP1), CCL2 (gene 6347)
As to the kind of experiment: BSK_SAg_MCP1: BioMAP Diversity Plus: SAg Assay for Monocyte Chemoattractant Protein-1 (MCP1) Biomarker Activity (AID 2283090). The note with it: primary human HUVEC with PBMC; actives raise or lower the signal. Summed up: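 Values derive from bidirectional fitting of ELISA-measured MCP1 against DMSO controls. Readings were taken 24 h after dosing human vascular endothelial cells co-cultured with peripheral blood mononuclear cells under superantigen stimulation.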

Read-out in assay [18]: E-selectin (Homo sapiens) (UniProt P16581)
As to the kind of experiment: BSK_SAg_Eselectin: BioMAP Diversity Plus: SAg Assay for Eselectin Biomarker Activity (AID 2283091). Conditions: primary human HUVEC with PBMC; actives raise or lower the signal. An outline of the steps:
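HUVEC co-cultured with PBMC, compound dosed then read at 24 h; E-selectin measured by ELISA. Activity fitted bidirectionally against DMSO as negative control and baseline.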

E-selectin (Homo sapiens), sequence (P16581 whole entry, looked up): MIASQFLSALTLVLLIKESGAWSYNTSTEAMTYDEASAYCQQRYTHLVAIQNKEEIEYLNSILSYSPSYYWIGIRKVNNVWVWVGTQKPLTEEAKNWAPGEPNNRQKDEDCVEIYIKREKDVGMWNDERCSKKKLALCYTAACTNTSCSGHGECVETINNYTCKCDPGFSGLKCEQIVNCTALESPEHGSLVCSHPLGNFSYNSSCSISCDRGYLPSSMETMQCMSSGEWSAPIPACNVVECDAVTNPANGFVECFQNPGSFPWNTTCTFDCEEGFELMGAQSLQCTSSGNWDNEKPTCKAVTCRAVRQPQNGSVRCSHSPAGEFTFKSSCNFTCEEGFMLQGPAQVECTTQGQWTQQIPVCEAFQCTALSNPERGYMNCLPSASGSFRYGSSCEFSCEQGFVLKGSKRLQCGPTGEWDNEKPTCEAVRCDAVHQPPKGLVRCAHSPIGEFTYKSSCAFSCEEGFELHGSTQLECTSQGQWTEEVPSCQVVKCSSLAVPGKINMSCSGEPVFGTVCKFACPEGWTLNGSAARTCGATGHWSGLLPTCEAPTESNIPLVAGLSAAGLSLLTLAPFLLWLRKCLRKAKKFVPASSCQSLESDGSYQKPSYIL
Tumor necrosis factor (Homo sapiens), sequence (P01375 whole entry, looked up): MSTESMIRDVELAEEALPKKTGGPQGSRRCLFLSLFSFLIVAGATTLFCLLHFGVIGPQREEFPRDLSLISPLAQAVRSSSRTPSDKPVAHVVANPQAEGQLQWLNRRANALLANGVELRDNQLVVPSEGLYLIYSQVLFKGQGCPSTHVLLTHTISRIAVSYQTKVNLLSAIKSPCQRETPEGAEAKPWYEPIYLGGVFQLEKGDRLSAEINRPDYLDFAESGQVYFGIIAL

For the compound `Cc1nc(N(C)C)nc(OC(=O)N(C)C)c1C`, the result in assay [1], in [2], in assay [3], in assay [4], in assay [5] and in assay [6] was inactive. For the same compound, the result in [7], in assay [8], in assay [9], in assay [10], in [11] and in [12] was inactive. Further, the result in [13], in [14], in [15], in assay [16], in [17] and in assay [18] was inactive.
One may read the AC50 as the concentration at which the activity in the assay is half-maximal. Turning to `CCN(CC)C(=O)C(C)Oc1cccc2ccccc12` (stereo not drawn), the outcome in assay [1], in [2], in assay [3], in assay [4], in assay [5] and in assay [6] was inactive. Besides, the outcome in assay [7], in assay [8], in assay [9], in assay [10], in [12] and in [13] was inactive. Moreover, the result in assay [14], in [15], in assay [16] and in [17] was inactive. In addition, the AC50 was 274 nM (active) in assay [11] and 1060 nM (active) in assay [18].
Take `COC(=O)NS(=O)(=O)c1ccc(N)cc1`: the result in assay [1], in assay [2], in assay [3], in assay [4], in [5] and in assay [6] was inactive. The result in [7], in assay [8], in [9], in assay [10], in assay [11] and in assay [12] was inactive. For the same compound, the result in assay [13], in [14], in assay [16], in assay [17] and in assay [18] was inactive.
